Experimental data: PubChem BioAssay (NCI)
Compounds without any hit were thinned out: in the full panel of roughly 83,000, 20% have a hit.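 Results are percent growth after 48 hours of single-concentration exposure. 100 means growth as in untreated cells, lower positive values show inhibition; negative values down to -100 show cell death.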 Unmarked numbers belong to inactive results. Activity calls are given as the source filed them. The calls were made as follows: active = growth percent below 10; inactive = the rest.

Key:
Test in all cases: NCI-60 one-dose screen, 48 h (100 = growth as untreated, 0 = no growth, -100 = all killed)
Conditions in all cases: 10 µM unless noted
NCI-H23 lung = system: NCI-H23 lung
NCI-H226 lung = system: NCI-H226 lung
NCI-H322M lung = system: NCI-H322M lung
HOP-62 NSCLC = system: HOP-62 NSCLC
NCI-H460 lung = system: NCI-H460 lung
HOP-92 NSCLC = system: HOP-92 NSCLC
NCI-H522 lung = system: NCI-H522 lung
A549/ATCC NSCLC = system: A549/ATCC NSCLC
786-0 renal = system: 786-0 renal
COLO 205 colon = system: COLO 205 colon
DU-145 prostate = system: DU-145 prostate
K-562 leukemia = system: K-562 leukemia
MALME-3M melanoma = system: MALME-3M melanoma
MDA-MB-231 breast = system: MDA-MB-231 breast
RXF 393 renal = system: RXF 393 renal
SF-268 CNS = system: SF-268 CNS
SF-295 CNS = system: SF-295 CNS
SF-539 CNS = system: SF-539 CNS
UACC-257 melanoma = system: UACC-257 melanoma
M14 melanoma = system: M14 melanoma

SMILES | growth (NCI-H23 lung) | growth (NCI-H226 lung) | growth (NCI-H322M lung) | growth (HOP-62 NSCLC) | growth (NCI-H460 lung) | growth (HOP-92 NSCLC) | growth (NCI-H522 lung) | growth (A549/ATCC NSCLC) | growth (786-0 renal) | growth (COLO 205 colon) | growth (DU-145 prostate) | growth (K-562 leukemia) | growth (MALME-3M melanoma) | growth (MDA-MB-231 breast) | growth (RXF 393 renal) | growth (SF-268 CNS) | growth (SF-295 CNS) | growth (SF-539 CNS) | growth (UACC-257 melanoma) | growth (M14 melanoma)
Cc1c(O)c(O)cc2c3c(oc12)CC(c1ccc2c(c1)OCO2)CC3=O (stereo not given) | 83.4% | 81.2% | 90.1% | 75.2% | 93.7% | -37.4% (active) | 53.3% | 93.8% | 100% | 103% | 97.7% | 82.1% | 105% | 76.9% | 115% | 83.3% | 106% | 81.8% | 94.7% | 84%
O=C1/C(=C/c2ccc(-c3cccc(C(F)(F)F)c3)o2)SC(=S)N1CCc1ccc(O)cc1 | 85% | 101% | 90.3% | 88.9% | 72.4% | 63.5% | 4% (active) | 75% | 17.9% | -3.13% (active) | 12.8% | 20.6% | 71.6% | 90.5% | 82.2% | 56.8% | 96.6% | 76.2% | 95% | 57.5%
Cc1ccc(C(=O)Nc2nc3c(s2)CN(Cc2ccccc2)CC3)cn1 | 80.5% | 88.8% | 92.9% | 88.5% | 101% | 97.5% | 65.9% | 75.4% | 85.1% | 87.4% | 98% | 36.8% | 87.1% | 100% | 102% | 91% | 89.6% | 103% | 92.9% | 79.9%
C=CCN1C=CC(=O)[C@H](O[Si](C)(C)C(C)(C)C)[C@@H]1/C=C/c1ccccc1 | -71.6% [100 µM] (active) | -65.3% [100 µM] (active) | -59.2% [100 µM] (active) | -88.9% [100 µM] (active) | -49.3% [100 µM] (active) | -89.7% [100 µM] (active) | -39.1% [100 µM] (active) | -40.4% [100 µM] (active) | -88.2% [100 µM] (active) | -64% [100 µM] (active) | -59.1% [100 µM] (active) | 4.18% [100 µM] (active) | -57.5% [100 µM] (active) | -68.3% [100 µM] (active) | -45.5% [100 µM] (active) | -58.2% [100 µM] (active) | -66.7% [100 µM] (active) | -82.7% [100 µM] (active) | -75.9% [100 µM] (active) | -78.6% [100 µM] (active)
CN1CCN(c2ccc(Nc3ncc(C(N)=O)c(NCCCNC(=O)C4CCC4)n3)cc2)CC1 | 70.4% | 62.1% | 75.8% | 34% | 78.9% | 113% | 77.3% | 78.2% | 90.2% | -5.21% (active) | 67.6% | 41.7% | 76.6% | 11.6% | 20.4% | 80.6% | 81.3% | 11.1% | 119% | 80%
COc1cc(/C=N/NC(=O)CCN2c3ccccc3Sc3ccccc32)cc(OC)c1OC | 71.8% | 79.3% | 83.2% | 101% | 95.8% | 61.5% | 70.3% | 79% | 96.8% | 105% | 97.4% | 61.7% | 93.3% | 68.5% | 85.8% | 93.8% | 74.3% | 85.6% | 92.7% | 79.3%
CCOC(=O)c1c(-c2ccc(OC)cc2)c(C#N)c2c(C#N)c(N)nn2c1N | 62.2% | 61.5% | 80.9% | 35.8% | 9.75% (active) | 15.4% | -6.29% (active) | 36.4% | 45.3% | 18.6% | 56.1% | 5.64% (active) | 30.8% | 28.4% | 59.7% | 40.2% | 28.2% | 25.1% | 49.9% | 34.2%
O=C(CCl)n1nnnc1Cc1ccccc1 | 102% | 104% | 102% | 90.2% | 108% | 102% | 90.8% | 92.2% | 95% | 111% | 110% | 83.4% | 106% | 92.9% | 112% | 106% | 90.7% | 92.2% | 88.7% | 98.6%
NC1=CC(=O)c2cccnc2C1=O | -33.1% (active) | 59.2% | 71.1% | 14.6% | -53.6% (active) | -31.3% (active) | -57.9% (active) | 26.6% | 26.5% | 76.7% | -1.98% (active) | -48.4% (active) | -81.4% (active) | -13.5% (active) | 15.8% | -0.409% (active) | 22.4% | -89.2% (active) | -48.4% (active) | -88.6% (active)
COc1cc(Nc2nc3ccccc3cc2C(=O)Nc2ccc(F)c(F)c2)cc(OC)c1OC | 9.57% (active) | 22.1% | 53% | 46% | 9.51% (active) | 1.01% (active) | 20.4% | 22.7% | 34.5% | 9.14% (active) | 30% | 16.8% | 51.5% | 30.5% | 68.3% | 40.4% | 14.2% | 37.9% | 52.3% | 24.4%
O=C(NCCCN1CCCCC1)c1ccc(-c2nc3ccc4[nH]ncc4c3c3c2CCCC3)cc1 | 49.3% | 63.8% | 51.7% | 47.6% | 24.9% | 46.2% | 42.8% | 26.6% | 44.3% | 60.9% | 51.3% | 16.7% | 70.8% | 54.9% | 28.5% | 54.2% | 55.3% | 43.8% | 97.2% | 57.3%
Cc1ccc(S(=O)(=O)OC[C@@]2(C)CC[C@]3(C)CC[C@]4(C)C(=C3C2)C=C[C@@H]2[C@@]3(C)CCCNC(C)(C)[C@@H]3CC[C@]24C)cc1 | 59.2% | 66.8% | 26.9% | 53.7% | -65.4% (active) | 28.6% | -47.1% (active) | -38.2% (active) | -90.7% (active) | -78% (active) | -1.23% (active) | -28.1% (active) | 15.1% | -43.7% (active) | -7.17% (active) | 74.7% | 102% | 1.1% (active) | 61.9% | -64.9% (active)
COc1ccc(C2=C(CN)C(O)NC(=NCC(=O)c3ccc4ccccc4c3)N2)cc1 (stereo not given) | 103% | 100% | 104% | 98.7% | 114% | 113% | 86% | 95.5% | 98.5% | 87.4% | 107% | 102% | 101% | 103% | 112% | 94.1% | 98.4% | 90.8% | 91.3% | 95.1%
Cc1ccc(Nc2nc(-c3cc(O)c(C)c(C)c3O)cs2)cc1 | 90.4% | 90.2% | 102% | 99.9% | 104% | 98.2% | 65.8% | 88.1% | 118% | 116% | 97.3% | 66.5% | 109% | 104% | 99.3% | 92.3% | 101% | 96.6% | 104% | 96.6%
CCCCCC#CC1OC23CCCCC2C(C#N)(C(=N)O3)C1(C#N)C#N (stereo not given) | 101% | 97.4% | 98.3% | 98.8% | 99.8% | 90.4% | 77.5% | 75.6% | 91.4% | 117% | 102% | 84% | 98% | 95.8% | 105% | 102% | 98.5% | 100% | 78.6% | 93.7%
